Screens: PubChem, National Center for Advancing Translational Sciences (NCATS)
Sfp inh = inhibitors of Bacillus subtilis Sfp phosphopantetheinyl transferase. 3.5% of 310,000 active. Biochemical Sfp PPTase activity, qHTS. AID 1490. Potency, µM, without a hit: largest response in the series, negative = inhibition, actives largely listed as inhibitors. Q9F4F7;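 also: the enzyme is Sfp with the accession as filed and its product quenches rhodamine fluorescence; 0% = enzyme reaction without inhibitor and -100% = no enzyme wells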
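Step 1, compound plus 15 nM Sfp-PPTase, 15 min, room temperature. Step 2, add rhodamine-CoA (5 uM) and BHQ-2-YbbR (12.5 uM). Step 3, read 525/598 nm fluorescence at 0 and 30 min.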
G9a block = blocks human histone lysine methyltransferase G9a; 8.8% of 350,000 active; Potency, µM (series often up to 102 µM), for the others: top-dose activity, negative = inhibition, hits mostly inhibitors; Q96KQ7; G9a H3K9 monomethylation, AlphaScreen, 2 h; also: % is scaled to controls: 0 for no effect and ±100 for the full control effect; nearly all actives have a fitted effect of over 75% in size
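Readings reflect AlphaScreen signal from monomethyl-H3K9 antibody detection. HMT at 20 nM; substrate b-H3K9 500 nM; cofactor SAM 20 uM; 2 h RT reaction; compounds tested as titrations in qHTS with 15 min preincubation.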
JMJD2A Tudor inh = inhibitors of human JMJD2A Tudor domain | O75164 | AlphaScreen JMJD2A-Tudor / H3K4me3 peptide binding | Potency, µM (doses to about 114 µM), for inactives: at the top dose activity change, negative = inhibition, most hits filed as inhibitors | 4.4% of 390,000 active | AID 504339; also: % is scaled to controls: 0 for no effect and ±100 for the full control effect; nearly all actives have a fitted effect of over 50% in size
L3MBTL1 block = L3MBTL1 (human) inhibition; 0.66% of 230,000 active; AID 485360; Potency, µM (doses to about 57.1 µM), for the others: top-dose activity, negative = inhibition, most hits filed as inhibitors; Q9Y468; AlphaScreen L3MBTL1–H3K9me1 peptide binding; also: % is scaled to controls: 0 for no effect and ±100 for the full control effect; nearly all actives have a fitted effect of over 60% in size
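AlphaScreen assay: L3MBTL1 (50 nM final) was preincubated 30 min at room temperature with biotinylated H3(1-15)K9me1 peptide (75 nM final), then 30 min with library compounds; streptavidin donor and nickel chelate acceptor beads (10 ug/mL final) added, 30 min dark.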
BAZ2B inh = inhibitors of human BAZ2B bromodomain; Q9UIF8; AlphaScreen BAZ2B-H3K14Ac peptide displacement; Potency, µM (titrated, usually from 114 µM), for the others: top-dose activity change, negative = inhibition, most hits filed as inhibitors; 4.4% of 360,000 active; also: % is scaled to controls: 0 for no effect and ±100 for the full control effect; nearly all actives have a fitted effect of over 60% in size
Target sequence (Q9UIF8 whole entry, looked up): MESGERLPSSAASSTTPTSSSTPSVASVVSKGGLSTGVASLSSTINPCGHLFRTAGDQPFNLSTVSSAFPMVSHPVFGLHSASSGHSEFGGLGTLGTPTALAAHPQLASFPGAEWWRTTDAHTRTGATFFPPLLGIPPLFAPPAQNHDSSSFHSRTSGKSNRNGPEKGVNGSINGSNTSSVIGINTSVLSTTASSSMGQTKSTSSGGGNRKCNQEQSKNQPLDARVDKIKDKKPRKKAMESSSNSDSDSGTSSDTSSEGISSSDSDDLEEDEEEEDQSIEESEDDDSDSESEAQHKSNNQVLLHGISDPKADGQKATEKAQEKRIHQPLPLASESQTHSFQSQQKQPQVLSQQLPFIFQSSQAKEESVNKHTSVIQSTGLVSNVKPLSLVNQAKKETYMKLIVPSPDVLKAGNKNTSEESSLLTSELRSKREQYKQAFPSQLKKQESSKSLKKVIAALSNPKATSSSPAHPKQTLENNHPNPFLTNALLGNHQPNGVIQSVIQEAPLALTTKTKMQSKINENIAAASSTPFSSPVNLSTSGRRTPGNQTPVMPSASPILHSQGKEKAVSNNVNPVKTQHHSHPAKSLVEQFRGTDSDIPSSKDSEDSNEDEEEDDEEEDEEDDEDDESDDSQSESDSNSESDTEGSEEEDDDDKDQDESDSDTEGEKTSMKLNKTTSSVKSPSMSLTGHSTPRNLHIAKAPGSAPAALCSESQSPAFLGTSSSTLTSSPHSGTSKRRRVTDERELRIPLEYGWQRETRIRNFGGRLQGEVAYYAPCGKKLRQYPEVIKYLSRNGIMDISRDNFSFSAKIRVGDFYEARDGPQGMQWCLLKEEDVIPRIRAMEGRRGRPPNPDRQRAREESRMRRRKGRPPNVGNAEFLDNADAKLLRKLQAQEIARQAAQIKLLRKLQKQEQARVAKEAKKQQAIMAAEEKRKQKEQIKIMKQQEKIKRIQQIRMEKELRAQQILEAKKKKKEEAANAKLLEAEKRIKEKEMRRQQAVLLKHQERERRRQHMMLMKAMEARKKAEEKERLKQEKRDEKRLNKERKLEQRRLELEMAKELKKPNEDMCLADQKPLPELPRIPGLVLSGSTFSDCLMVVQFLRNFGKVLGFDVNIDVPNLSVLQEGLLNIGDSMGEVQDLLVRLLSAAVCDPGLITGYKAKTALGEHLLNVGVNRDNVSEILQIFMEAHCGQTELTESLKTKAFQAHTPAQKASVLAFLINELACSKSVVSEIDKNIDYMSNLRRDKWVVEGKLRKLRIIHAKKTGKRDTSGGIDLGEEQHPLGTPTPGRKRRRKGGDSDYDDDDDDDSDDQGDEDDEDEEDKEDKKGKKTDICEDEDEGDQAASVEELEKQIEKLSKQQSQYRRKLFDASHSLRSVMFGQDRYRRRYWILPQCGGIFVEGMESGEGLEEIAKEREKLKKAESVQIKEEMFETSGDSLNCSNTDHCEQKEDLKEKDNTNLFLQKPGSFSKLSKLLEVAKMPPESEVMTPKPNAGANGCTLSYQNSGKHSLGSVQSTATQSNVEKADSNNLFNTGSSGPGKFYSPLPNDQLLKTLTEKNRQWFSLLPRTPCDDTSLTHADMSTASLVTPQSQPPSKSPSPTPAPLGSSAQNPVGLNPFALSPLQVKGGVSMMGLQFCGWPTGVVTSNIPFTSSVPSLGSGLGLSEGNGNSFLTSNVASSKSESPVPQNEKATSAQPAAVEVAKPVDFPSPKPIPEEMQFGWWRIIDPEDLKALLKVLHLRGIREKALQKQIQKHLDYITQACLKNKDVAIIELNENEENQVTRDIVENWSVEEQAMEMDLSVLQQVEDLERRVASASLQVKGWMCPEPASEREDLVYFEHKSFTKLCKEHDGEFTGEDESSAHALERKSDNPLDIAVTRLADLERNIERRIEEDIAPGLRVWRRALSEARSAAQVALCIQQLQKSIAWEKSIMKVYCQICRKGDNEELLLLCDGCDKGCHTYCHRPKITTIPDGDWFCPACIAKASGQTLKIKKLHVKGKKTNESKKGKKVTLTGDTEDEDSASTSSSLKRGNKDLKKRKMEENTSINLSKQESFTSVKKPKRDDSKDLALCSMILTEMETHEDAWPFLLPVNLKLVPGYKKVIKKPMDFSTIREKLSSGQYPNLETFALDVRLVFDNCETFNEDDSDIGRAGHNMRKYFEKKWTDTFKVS
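AlphaScreen displacement of biotin-H3(5-23)K14Ac peptide (50 nM final) from BAZ2B (50 nM final) in PBS pH 7.4, 0.01% Tween-20; complex preformed 30 min RT, then compounds (top 110 uM) 30 min RT, beads 20 min dark.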
HP1b chromo inh = HP1-beta chromodomain-methylated histone interaction inhibition; P83916; AlphaScreen HP1-beta / biotin-H3K9me3 peptide binding; Potency, µM (doses to about 114 µM), for inactives: at the highest dose activity change, negative = inhibition, most hits filed as inhibitors; 0.56% of 390,000 active; also: nearly all actives have a fitted effect of over 70% in size
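HP1-beta protein (50 nM final) preincubated 30 min at room temperature with biotinylated H3(1-18)K9me3 peptide (50 nM) in PBS pH 7.4, 0.01% Tween-20, then compound added for 30 min. AlphaScreen streptavidin donor/nickel chelate acceptor beads (10 ug/mL final), 30 min dark, luminescence read.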
The depositor's hits bear a star; ? = inconclusive; / = no result shown; ! = not active in a repeat; [ ] = another dose, or the depositor's remark. The list is not random: actives were taken first. Their share in the collection is about 12%. Calls follow the shape of the dose curve; as a rule, active = well fitted curve in the direction sought with a large enough effect; inconclusive = small, poorly fitted or top-dose-only effect, or another doubt; inactive = no such curve, though single readings can be large; an effect the other way counts as inactive or inconclusive. Potency is read from the fitted curve at half-maximal effect.

SMILES | Sfp inh | G9a block | JMJD2A Tudor inh | L3MBTL1 block | BAZ2B inh | HP1b chromo inh
CC1(C)CC(=O)C(=Cc2cn(-c3ccccc3)nc2-c2ccc(Cl)cc2)C(=O)C1 | 89µM* | 3%[0.501 µM] | -19% | -6% | ? | 0%
COc1ccc(CN2CCN(c3ccccn3)CC2)c(OC)c1C | ? | / | 56µM* | -3% | 50µM* | ?
O=C(Nc1cccc(Cl)c1)c1cccc(Oc2ccc([N+](=O)[O-])cc2Cl)c1 | 18% | 21%[59 µM] | -29% | -1% | -33% | 12%
COc1ccc(C(=O)Nc2ccc3[nH]ncc3c2)cc1OC | 13% | / | -8% | 5% | 9% | 24%
Cc1cccc(Nc2nnc(SCC(=O)Nc3ccc(C(=O)O)cc3)s2)c1 | 10% | -27% | -5% | 15% | -5% | 15%
CCOc1ccc2nc(SC3CC(=O)N(c4ccc(OC)cc4OC)C3=O)sc2c1 (stereo not given) | -1% | 32µM* | -22% | -7% | -22% | 34%
O=C(/C=C/c1ccco1)NCC1(c2ccccc2)CCCC1 | -29% | 11µM* | -4% | 0% | -28% | 17%
O=C1CCSc2cccc3cccc(c23)N1 | 9% | -32%[59 µM] | -8% | -5% | -24% | 5%
CCN1C(=O)CS/C1=C(\C#N)S(=O)(=O)c1ccccc1 | 16% | 11%[59 µM] | -30% | -2% | -32% | -7%
CCN(c1ccccc1)c1ncnc2c1cnn2-c1ccc(C)cc1C | / | -7%[59 µM] | -5% | / | 13% | 45%
C/C(=N\NC(=S)Nc1cc(S(=O)(=O)N2CCOCC2)ccc1Cl)c1ccc(N2CCOCC2)cc1 | -14% | 32µM* | -28% | -17% | -21% | -2%
CC(/C=C/c1ccc(N(C)C)cc1)=N/N=C1/NC(=O)CC(C(=O)Nc2ccc(Cl)cc2)S1 (stereo not given) | 5% | 32µM* | ? | -24% | ? | -17%
C[C@H](CO)N1C[C@H](C)[C@@H](CN(C)S(=O)(=O)c2cccs2)Oc2c(NC(=O)CCC(F)(F)F)cccc2C1=O | / | / | -4% | 6% | / | 36%
c1ccc(-c2noc(CSc3nnc(Cc4cccs4)n3-c3ccccc3)n2)cc1 | -1% | -19%[59 µM] | -15% | 5% | 1% | 23%
O=C(CSc1nc(-c2ccccc2)[nH]c1-c1ccccc1)Nc1ccc2c(c1)OCCO2 | / | ? | ? | / | ? | -15%
C=CCNc1ccc(N2C(=O)C3CCC(C)CC3C2=O)cc1[N+](=O)[O-] (stereo not given) | 0% | 50µM* | / | ? | ? | /
C=CCOc1c(Br)cc(/C=N/n2c(CC)n[nH]c2=S)cc1Br | 79µM* | ? | ? | -2% | -3% | 16%
Cn1c(=O)c2c(ncn2CC2OCCO2)n(C)c1=O | 8% | 1% | -1% | / | 2% | 50%
Cc1cccc(NC(=S)NNC(=O)c2nn(C)cc2Cl)c1 | 10% | 35µM* | -29% | -7% | 3%[57.1 µM] | 20%
COc1ccc(CCN(C)CC(O)c2ccccc2)cc1OC (stereo not given) | ? | 28µM* | 2.5µM* | -19% | ? | ?
CC(=O)c1ccc(NC(=O)CCc2c(C)nn(-c3ccc(N4CCCCC4)nn3)c2C)cc1 | / | -2%[59 µM] | ? | / | ? | 34%
Clc1ccccc1-c1nnc2sc(-c3ccncc3)nn12 | -5% | ? | ? | / | 2% | 17%
COC(=O)c1sc2cccc(F)c2c1S(=O)(=O)Nc1cc(C)c(Cl)cc1OC | / | 2%[59 µM] | -15% | / | -17% | 45%
CCC(C)NCCCOc1c(C)cc(C)cc1Br (stereo not given) | ? | 8.9µM* | ? | -4% | 79µM* | -36%
Cc1c(C(=O)O)cccc1-c1ccc(/C=N/n2cnnc2)o1 | 6% | 35µM* | 89µM* | / | 79µM* | -6%
SMILES | Sfp inh | G9a block | JMJD2A Tudor inh | L3MBTL1 block | BAZ2B inh | HP1b chromo inh
C=CCn1cccc(/C=C/C(=O)c2ccc(C(C)(C)C)cc2)c1=S | -21% | ? | 32µM* | 28µM* | 11µM* | ?
Cc1nc2ccc(C(=O)N/N=C/c3cc([N+](=O)[O-])ccc3O)cc2[nH]1 | -13% | -40% | 56µM* | -22% | 35µM* | 56%
Cc1ccc(OCCCCN2CCCCC2)c(C)c1 | 1% | -11% | -9% | -1% | 0% | 36%
Cc1cc(C)cc(N=c2c([N+](=O)[O-])nn(-c3ccc(Cl)cc3)n2O)c1 | 9% | ? | ? | / | ? | -27%
Cc1nc2ccc(C(=O)N/N=C/c3ccccc3O)cc2[nH]1 | 20% | -46%[59 µM] | -30% | / | -37% | 39%
COc1cccc(-c2n[nH]c(=S)n2Cc2ccco2)c1 | 32µM* | 3.2µM* | 20µM* | / | -36% | -23%
Cc1ccc(-c2cc(C(=O)NCCN3CCOCC3)c3ccccc3n2)o1 | -20% | 28µM* | -7% | / | -14% | 40%
O=C(NCCSc1ccccc1)c1cccnc1 | -9% | ? | -10% | -3% | 6% | -3%
COc1cccc(C(=O)NCCS(=O)(=O)N2CCOCC2)c1 | / | 22µM* | -5% | 33% | -5% | 13%
C=CC[n+]1c(C)csc1Nc1cccc(Br)c1 | -16% | 32µM* | ? | -18% | / | ?
CCCCN(CCCC)C(=O)c1sc2nc(N3CCOCC3)c3c(c2c1N)CCCC3 | 11µM* | 45µM* | -26% | 3% | 7% | 21%
COc1cc2c(cc1O)C(Cc1ccc(O)cc1)[N+](C)(C)CC2 (stereo not given) | -47% | ? | / | / | / | /
O=C(C1=C(O)C(=O)N(c2ncccn2)C1c1ccc(Cl)c(Cl)c1)c1ccco1 (stereo not given) | 56µM* | 40µM* | 7.1µM* | -9% | 79µM* | ?
Cc1cc2c(N=NC(=O)C3CC3c3ccccc3)c(O)[nH]c2cc1Br (stereo not given) | 10% | ? | -14% | -16% | -36% | 4%
O=[N+]([O-])c1ccc(-c2cn(-c3ccccc3F)c(=S)[nH]2)cc1 | ? | -44% | -6% | -7% | ? | 55%
Cc1cc(=O)oc2cc(OCC(=O)Nc3c(C)n(C)n(-c4ccccc4)c3=O)c(Cl)cc12 | / | -7% | -3% | 5% | 79µM* | 25%
